TDP1 cell noCPT – qHTS for Inhibitors of human tyrosyl-DNA phosphodiesterase 1 (TDP1): qHTS in cells in absence of CPT; DT40 Tdp1-/- hTDP1 cells, no CPT, ATP luminescence, 48 h; Potency, µM (doses to about 46.2 µM), for inactives: top-dose activity change, negative = growth inhibition, actives largely listed as inhibitors; 420,000 compounds, 15% hits; AID 686978, 2013; further: potency means the concentration at half of the fitted maximal effect; on the % scale 0 is the no-effect control and ±100 the full control effect; nearly all actives have a fitted effect of over 55% in size
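Readout: luminescence from CellTiter-Glo after 30 min in the dark at RT. Cells: DT40 Tdp1-/- with stable hTDP1, 400/well. Exposure: compounds alone, ≥48 hr, 37 °C.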
SW480 rerep – A quantitative high throughput screen for small molecules that induce DNA re-replication in SW480 colon adenocarcinoma cells | Potency, µM (top dose mostly 46.1 µM), for inactives: at the highest dose re-replication activation, hits mostly activators | 340,000 compounds, 1.8% hits | AID 624297, 2012 | SW480 DNA re-replication, Hoechst DNA content imaging, 48 h; further: potency means the concentration at half of the fitted maximal effect; % of control where 0% means no effect; nearly all actives have a fitted effect of over 55% in size
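DNA re-replication was detected as more nuclei of elevated Hoechst intensity after 48 hr exposure to compound (23 nL pinned per well of 250 cells).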
MCF10A rereplic – A quantitative high throughput screen for small molecules that induce DNA re-replication in MCF 10a normal breast cells | MCF 10A DNA re-replication, Hoechst nuclear intensity, 48 h | Potency, µM (titrated, usually from 46.1 µM), inactives show at the highest dose activity, positive = re-replication, actives largely listed as activators | 350,000 compounds, 2.9% hits; further: potency means the concentration at half of the fitted maximal effect; % of control where 0% means no effect; nearly all actives have a fitted effect of over 50% in size
DT40 TDP1 CPT – qHTS for Inhibitors of human tyrosyl-DNA phosphodiesterase 1 (TDP1): qHTS in cells in presence of CPT. AID 686979, 2013. chicken DT40 Tdp1-/-;hTDP1 cells + 20 nM CPT, ATP luminescence, 48 h. 420,000 compounds, 12% hits. Potency, µM (titrated, usually from 46.2 µM), for the others: top-dose activity change, negative = growth inhibition, usual class: inhibitors; further: potency means the concentration at half of the fitted maximal effect; on the % scale 0 is the no-effect control and ±100 the full control effect; nearly all actives have a fitted effect of over 55% in size
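Chicken DT40 Tdp1-/- cells complemented with human TDP1, 400 cells/well, exposed to compounds plus 20 nM camptothecin for at least 48 h at 37 C; viability read as ATP content by CellTiter-Glo luminescence.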
BCR signal inh – qHTS Assay to Find Inhibitors of Chronic Active B-Cell Receptor Signaling; ABC-DLBCL IkBa-CBG/CBR reporter, luminescence ratio, 4 h; Potency, µM (titrated, usually from 46.1 µM), for the others: at the top dose activity change, negative = inhibition, most hits filed as inhibitors; 340,000 compounds, 0.05% hits; active means well fitted inhibition curve with a large enough effect in the signal ratio, with a control signal flat, not every such curve was filed as active; inconclusive means small, poorly fitted or top-dose-only effect, or effect the other way, or a change in a side signal; the % refers to the signal ratio;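 further: potency means the concentration at half of the fitted maximal effect; plate controls were basal doxycycline-induced cells for no effect and cells given 10 µM MG132 for full effect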
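Compounds up to 46 uM were incubated four hours with TMD8 cells whose green CBG68 luciferase is fused to IkappaBalpha; red CBR luminescence normalised the signal, and concentration-effect curves were fitted to fusion, red and ratio data.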
IL1B secr inh – qHTS for Inhibitors of Inflammasome Signaling: IL-1-beta AlphaLISA Primary Screen | THP-1 LPS/ATP IL-1B secretion, AlphaLISA, 16 h; active compounds read low | AID 743279, 2014 | 360,000 compounds, 4.7% hits | activity change, % at 57.5 µM; in the data active means activity change below about -50%; inconclusive means mostly about -30% to -49%; further: on the % scale 0 is the no-effect control and ±100 the full control effect
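Secreted IL-1B measured by AlphaLISA bead assay after 16 h compound exposure of THP-1 cells; compounds (final up to 57.5 uM) added 1 h before LPS (250 ng/mL) and ATP (1.25 mM) stimulation; lower signal means less secretion.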
Active calls of the source: *; i = inactive; u = inconclusive; x = no result given. A selection: hits, their analogues and other compounds. The true share with any hit is near 19%. Unless noted, the call rests on the fitted dose curve; in most records, active means well fitted curve in the direction sought with a large enough effect; inconclusive means small, poorly fitted or top-dose-only effect, or another doubt; inactive means no such curve, though single readings can be large; an effect the other way counts as inactive or inconclusive.

SMILES | TDP1 cell noCPT | SW480 rerep | MCF10A rereplic | DT40 TDP1 CPT | BCR signal inh | IL1B secr inh
COc1ccc(NC(C)=O)cc1S(=O)(=O)NC1CCSc2ccccc21 (stereo not given) | -11% | -2% | -2% | -2% | 2% | 4
CCc1c(C(=O)NC2CCCc3ccccc32)[nH]c(C)c1C(C)=O (stereo not given) | 15µM* | 2% | -4% | u | -3% | 42
COC(=O)c1ccc2nc(-c3cccc(Br)c3)c(Cc3ccccc3OC)n2c1 | 21µM* | x | x | u | x | 0
CSC1=NC(C(Cl)(Cl)Cl)N=C(c2ccc(C)cc2)N1 (stereo not given) | 0.58µM* | u | 1.8µM* | 0.82µM* | u | 30
Cc1cc(C)n(C(=O)CNC(=O)c2ccc(Cl)cc2Cl)n1 | -21% | -3% | -5% | -2% | 16% | 3
CC1(CCC(=O)O)C(=O)CCC2C1CCC1(C)C2CCC1(C)O (stereo not given) | 1% | -1% | -1% | 0% | x | -9
CC(C)n1cnc2c(Nc3cccc(Cl)c3)nc(NCCCO)nc21 | 16µM* | u | 19% | 21µM* | u | -95*
CCn1cc(C(=O)NCCCN2CC(C)CC(C)C2)c(=O)c2cc(S(=O)(=O)N(C)C)ccc21 (stereo not given) | -2% | 1% | 5% | 17% | u | 6
COc1ccc(NC(=O)Cn2c(=O)ccc3cc(S(=O)(=O)N4CCCC4)ccc32)cc1Cl | 13µM* | x | x | 16µM* | x | x
CCN1c2ccccc2-c2nc(SCC(=O)NCc3ccccc3)ncc2S1(=O)=O | 23µM* | x | x | 18µM* | x | x
COc1cc(C)c(S(=O)(=O)NOCc2ccccc2)c(C)c1C | u | 0% | 26% | -9% | 1% | 0
OC(c1cc(F)cc(Cl)c1)c1ncc(-c2ccc(Cl)cc2)[nH]1 (stereo not given) | u | x | x | 18µM* | x | -12
COc1ccc(C(=O)N2CCN(c3nc(C4CC4)nc4sc(C)c(C)c34)CC2)cc1 | 21µM* | 14% | u | u | 2% | -65*
O=C(C[n+]1ccc(C(=O)c2ccccc2)cc1)Nc1ccccc1OC(F)F | 16µM* | -3% | -12% | u | -2% | -14
COc1ccc(N(Cc2cccs2)C(=O)COc2cccc(C)c2C)cc1 | 18µM* | x | x | u | x | x
O=C(Cc1cccc(C(F)(F)F)c1)NCc1cccnc1 | 3% | -2% | 8% | 39% | -3% | 0
CCCC(=O)OCc1cnc(C)c2oc(=O)c(C(=O)Nc3ccc(F)cc3C)cc12 | -36% | x | x | u | x | x
CC(C)c1ccc(C2c3c(oc4ccc(Cl)cc4c3=O)C(=O)N2CCCN2CCOCC2)cc1 (stereo not given) | u | x | x | 18µM* | x | x
COc1ccc(NC(=O)Nc2nnc(-c3ccccc3SCc3ccccc3)s2)cc1 | 6.5µM* | -2% | u | 18µM* | u | 19
CCn1c2ccccc2c2cc(CN3CCN(Cc4cc(OC)c(O)c(OC)c4)CC3)ccc21 | 10µM* | x | x | 10µM* | x | x
